Reference: PubChem BioAssay (EPA / NIEHS)
Activity calls are given as the source filed them. How the source made its calls: active means hit-call score of the fitted dose curve at least 0.9, where 1 is the maximum; inactive means score below 0.9.

target: CCAAT/enhancer-binding protein beta (Homo sapiens) (UniProt P17676); assay: ATG_C_EBP_CIS: Attagene CIS-FACTORIAL HepG2 Assay for human CCAAT/Enhancer Binding Protein (C/EBP) beta (AID 2282927); conditions: HepG2 Attagene cis-factorial transcription factor reporter; actives raise or lower the signal
Sequence (P17676 whole entry, looked up): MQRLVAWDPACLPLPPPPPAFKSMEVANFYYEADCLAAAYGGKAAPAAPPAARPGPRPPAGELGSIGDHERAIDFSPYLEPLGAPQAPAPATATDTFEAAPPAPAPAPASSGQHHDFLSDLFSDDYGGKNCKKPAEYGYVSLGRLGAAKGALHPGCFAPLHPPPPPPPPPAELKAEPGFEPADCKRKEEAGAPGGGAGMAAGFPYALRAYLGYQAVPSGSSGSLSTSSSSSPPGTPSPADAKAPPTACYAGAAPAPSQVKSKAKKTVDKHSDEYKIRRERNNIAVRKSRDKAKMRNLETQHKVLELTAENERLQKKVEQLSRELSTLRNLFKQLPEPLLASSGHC
Method in brief: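 Following a 24 h incubation with test chemical, transfected HepG2 cells yielded RNA whose reporter transcripts were quantified by RT-PCR and fluorescent capillary electrophoresis, with DMSO serving as baseline for bidirectional fitting.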

Structure (SMILES) | outcome | AC50
CNC(=C[N+](=O)[O-])NCCSCc1csc(CN(C)C)n1 | inactive | –
O=C1CCCCCCCCCCCCCC1 | inactive | –
CCCC(=O)OC/C=C(\C)CCC=C(C)C | inactive | –
CCCCCCC(O)CCCCCCCCCCC(=O)OC (stereo not drawn) | inactive | –
O=C(O)/C=C/C(=O)O | inactive | –
O=S(=O)(O)c1cccc2ccccc12 | inactive | –
C/C=C(\C)C(=O)OCC/C=C\CC | inactive | –
CC/C=C\CC/C=C/C(OCC)OCC | inactive | –
C=CCOCC(CC)(CO)COCC=C | inactive | –
CN1CCCC1 | inactive | –
CCO[Si](CCCN)(OCC)OCC | inactive | –
O=[N+]([O-])c1ccccc1C(F)(F)F | inactive | –
CCc1cc(C(N)=S)ccn1 | inactive | –
CCC(C)=NO | inactive | –
COc1cccc(OC)c1C(=O)O | inactive | –
C=C1CC[C@H]2C[C@@H]1C2(C)C | inactive | –

Structure (SMILES) | outcome | AC50
CCCCCC1CCCC(=O)O1 (stereo not drawn) | inactive | –
COC(=O)[C@]1(C)CCC[C@@]2(C)[C@H]1CC=C1C=C(C(C)C)CC[C@@H]12 | inactive | –
Cc1cc(-n2nc3ccc(Cl)cc3n2)c(O)c(C(C)(C)C)c1 | inactive | –
O=C(OCc1ccccc1)c1ccccc1 | inactive | –
CCCCCCC1CCCC(=O)O1 (stereo not drawn) | inactive | –
c1ccc(CNc2ncnc3nc[nH]c23)cc1 | inactive | –
NC(=O)c1ccc(N)cc1 | inactive | –
CC(C)=CCOC(=O)c1ccccc1 | inactive | –
Oc1cccc2ccccc12 | inactive | –
C=CN1CCCCCC1=O | inactive | –
Oc1ccc(Oc2ccccc2)cc1 | inactive | –
CC(=O)CCc1ccccc1 | inactive | –
c1ccc2c(c1)Oc1ccccc1S2 | inactive | –
CCCCCC[C@@H](O)C/C=C\CCCCCCCC(=O)O | – | 77 µM (active)
CC[N+](CC)(CC(=O)Nc1c(C)cccc1C)Cc1ccccc1 (tested in a mixture with another compound) | inactive | –

system: not listed separately; assay: ATG_CMV_CIS: Attagene CIS-FACTORIAL HepG2 Assay for human CMV (Internal Marker) (AID 2282928); conditions: HepG2 CMV promoter reporter, transcription factor profiling; actives raise or lower the signal;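 further: endpoint acts as a background internal control marker rather than a target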
Method in brief: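 Bidirectional fits against DMSO are applied to reporter mRNA, read by RT-PCR with capillary electrophoresis, from HepG2 cells exposed 24 h. The endpoint serves as an internal CMV background marker within the cis-factorial reporter panel.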

Structure (SMILES) | outcome | AC50
CNC(=C[N+](=O)[O-])NCCSCc1csc(CN(C)C)n1 | inactive | –
O=C1CCCCCCCCCCCCCC1 | inactive | –
CCCC(=O)OC/C=C(\C)CCC=C(C)C | inactive | –
CCCCCCC(O)CCCCCCCCCCC(=O)OC (stereo not drawn) | inactive | –
COC(=O)c1ccccc1 | inactive | –
O=C(O)/C=C/C(=O)O | inactive | –
O=S(=O)(O)c1cccc2ccccc12 | inactive | –
C/C=C(\C)C(=O)OCC/C=C\CC | inactive | –
CC/C=C\CC/C=C/C(OCC)OCC | – | 150 µM (active)
C=CCOCC(CC)(CO)COCC=C | inactive | –
CN1CCCC1 | inactive | –
CCO[Si](CCCN)(OCC)OCC | inactive | –
CCCCCCC1CCC(=O)O1 (stereo not drawn) | inactive | –
O=[N+]([O-])c1ccccc1C(F)(F)F | inactive | –
CCC(=O)OCc1ccc(OC)cc1 | inactive | –
CCc1cc(C(N)=S)ccn1 | inactive | –
CCC(C)=NO | inactive | –
COc1cccc(OC)c1C(=O)O | inactive | –
C=C1CC[C@H]2C[C@@H]1C2(C)C | inactive | –
CCCCCC1CCCC(=O)O1 (stereo not drawn) | inactive | –

Structure (SMILES) | outcome | AC50
COC(=O)[C@]1(C)CCC[C@@]2(C)[C@H]1CC=C1C=C(C(C)C)CC[C@@H]12 | – | 100 µM (active)
Cc1cc2nc3c(=O)[nH]c(=O)nc-3n(C[C@H](O)[C@H](O)[C@H](O)CO)c2cc1C | inactive | –
Cc1cc(-n2nc3ccc(Cl)cc3n2)c(O)c(C(C)(C)C)c1 | inactive | –
O=C(OCc1ccccc1)c1ccccc1 | inactive | –
CCCCCCC1CCCC(=O)O1 (stereo not drawn) | inactive | –
c1ccc(CNc2ncnc3nc[nH]c23)cc1 | inactive | –
NC(=O)c1ccc(N)cc1 | inactive | –
CC(=O)Nc1c(I)c(NC(C)=O)c(I)c(C(=O)O)c1I | inactive | –
CC(C)=CCOC(=O)c1ccccc1 | inactive | –
CC(C)(C)NC(=O)[C@@H]1CN(Cc2cccnc2)CCN1C[C@@H](O)C[C@@H](Cc1ccccc1)C(=O)N[C@H]1c2ccccc2C[C@H]1O | inactive | –
Oc1cccc2ccccc12 | – | 100 µM (active)
C=CN1CCCCCC1=O | inactive | –
Oc1ccc(Oc2ccccc2)cc1 | – | 44.9 µM (active)
CC(=O)CCc1ccccc1 | inactive | –
CNC[C@H](O)[C@@H](O)[C@H](O)[C@H](O)CO | inactive | –
CN(C)c1ccc(C(c2ccccc2)c2ccc(N(C)C)cc2)cc1 | inactive | –
c1ccc2c(c1)Oc1ccccc1S2 | inactive | –
CCCCCC[C@@H](O)C/C=C\CCCCCCCC(=O)O | inactive | –
CC[N+](CC)(CC(=O)Nc1c(C)cccc1C)Cc1ccccc1 (tested in a mixture with another compound) | inactive | –

system: not listed separately; assay: ATG_DR4_LXR_CIS: Attagene CIS-FACTORIAL HepG2 Assay for human Liver X Receptor (LXR), DR4 submotif (AID 2282929); conditions: HepG2 Attagene DR4 cis-reporter, mRNA transcription; actives raise or lower the signal
Method in brief: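 Readout: reporter transcript fluorescence after RT-PCR and capillary electrophoresis, fitted bidirectionally against DMSO controls. Human HepG2 liver cells carried transiently transfected multiplexed reporter constructs; endogenous transcription factor activity measured 24 h post-dosing.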

Structure (SMILES) | outcome | AC50
CNC(=C[N+](=O)[O-])NCCSCc1csc(CN(C)C)n1 | inactive | –
O=C1CCCCCCCCCCCCCC1 | – | 49.4 µM (active)
CCCC(=O)OC/C=C(\C)CCC=C(C)C | inactive | –
CCCCCCC(O)CCCCCCCCCCC(=O)OC (stereo not drawn) | inactive | –
COC(=O)c1ccccc1 | inactive | –
O=C(O)/C=C/C(=O)O | inactive | –
O=S(=O)(O)c1cccc2ccccc12 | inactive | –
C/C=C(\C)C(=O)OCC/C=C\CC | inactive | –
CC/C=C\CC/C=C/C(OCC)OCC | inactive | –
C=CCOCC(CC)(CO)COCC=C | inactive | –
CN1CCCC1 | inactive | –
CCO[Si](CCCN)(OCC)OCC | inactive | –
CCCCCCC1CCC(=O)O1 (stereo not drawn) | inactive | –
O=[N+]([O-])c1ccccc1C(F)(F)F | inactive | –
CCC(=O)OCc1ccc(OC)cc1 | inactive | –
CCc1cc(C(N)=S)ccn1 | inactive | –
CCC(C)=NO | inactive | –
COc1cccc(OC)c1C(=O)O | inactive | –
C=C1CC[C@H]2C[C@@H]1C2(C)C | inactive | –

Structure (SMILES) | outcome | AC50
CCCCCC1CCCC(=O)O1 (stereo not drawn) | inactive | –
COC(=O)[C@]1(C)CCC[C@@]2(C)[C@H]1CC=C1C=C(C(C)C)CC[C@@H]12 | inactive | –
Cc1cc2nc3c(=O)[nH]c(=O)nc-3n(C[C@H](O)[C@H](O)[C@H](O)CO)c2cc1C | inactive | –
Cc1cc(-n2nc3ccc(Cl)cc3n2)c(O)c(C(C)(C)C)c1 | inactive | –
O=C(OCc1ccccc1)c1ccccc1 | inactive | –
CCCCCCC1CCCC(=O)O1 (stereo not drawn) | inactive | –
c1ccc(CNc2ncnc3nc[nH]c23)cc1 | inactive | –
NC(=O)c1ccc(N)cc1 | inactive | –
CC(=O)Nc1c(I)c(NC(C)=O)c(I)c(C(=O)O)c1I | inactive | –
CC(C)=CCOC(=O)c1ccccc1 | inactive | –
CC(C)(C)NC(=O)[C@@H]1CN(Cc2cccnc2)CCN1C[C@@H](O)C[C@@H](Cc1ccccc1)C(=O)N[C@H]1c2ccccc2C[C@H]1O | inactive | –
Oc1cccc2ccccc12 | inactive | –
C=CN1CCCCCC1=O | inactive | –
CC(=O)CCc1ccccc1 | inactive | –
CNC[C@H](O)[C@@H](O)[C@H](O)[C@H](O)CO | inactive | –
CN(C)c1ccc(C(c2ccccc2)c2ccc(N(C)C)cc2)cc1 | inactive | –
c1ccc2c(c1)Oc1ccccc1S2 | – | 171 µM (active)
CCCCCC[C@@H](O)C/C=C\CCCCCCCC(=O)O | – | 70.4 µM (active)
CC[N+](CC)(CC(=O)Nc1c(C)cccc1C)Cc1ccccc1 (tested in a mixture with another compound) | inactive | –
